Results as given in PubChem BioAssay (NCI).
This is part of a sample that, as a whole, favours compounds with a hit. Of some 83,000 tested, about 20% had one in any assay.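 Step 1: grow cells in 96-well plates. Step 2: add test compound at a single concentration. Step 3: incubate 48 h. Step 4: record percent growth.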 Unmarked numbers belong to inactive results. Active and inactive are the calls of the source. The calls were made as follows: active = growth percent below 10; inactive = the rest.

These compounds were tested on SR leukemia (assay: NCI-60 one-dose screen, 48 h (100 = growth as untreated, 0 = no growth, -100 = all killed)). Conditions: 10 µM unless noted.

| Structure (SMILES) | growth |
| --- | --- |
| CCCCCN1C=C/C(=C\C(=O)N(C)c2ccc(Oc3ccccc3)cc2)c2ccccc21 | 82.1% |
| CNC(=O)c1cncc(Cn2nc(C)c(NC(=O)c3ccc(COc4ccc(C(F)(F)F)cc4C)cc3)c2C)c1 | 25% |
| Nc1c(C(=O)Nc2ccnc3ccccc23)sc2nc3c(cc12)CN(Cc1ccccc1)CC3 | 35.5% |
| CC1=C(C(=O)/C=C/c2ccc(N(C)C)cc2)C(c2ccccc2)NC(=S)N1 (stereo not drawn) | 96.8% |
| Nc1nc(Nc2ccccc2SSc2ccccc2Nc2nc(N)nc(-c3cccs3)n2)nc(-c2ccsc2)n1 | 31.3% |
| COc1cc2c(cc1OC)C(=O)/C(=C/c1cc(C)c(O)c(C)c1)S2 | 18.7% |
| COc1cc2c(=O)n(CCCN(C)C)c3c4cc5c(cc4ccc3c2cc1OC)OCO5 | 9.59% (active) |
| CCN(CC)CC[n+]1cc2cc(OC)c(OC)cc2c2ccc3cc4c(cc3c21)OCO4 | -11.3% (active) |
| O=C(Nc1ccc(NC(=O)c2cc(=O)[nH]c3ccccc23)cc1)Nc1cccc(Cl)c1 | 36.2% |
| COc1ccc(/C=C2\Oc3cc(OCCCN4CCCCC4)ccc3C2=O)cc1OC | -18.7% (active) |
| Cc1nc(N)nc(N[C@@H](C)c2nc3cccc(NCc4ccc(C(=O)NO)cc4)c3c(=O)n2-c2ccccc2)n1 | 33.3% |
| Cc1ccc(/C=N/NC(=O)CSc2nc3ccccc3c(=O)n2Cc2ccc(S(N)(=O)=O)cc2)cc1 | 49.4% |
| COc1cc(/C(C)=C(\c2ccc(Cl)cc2)c2ccc(OCCN3CCCC3)cc2)ccc1F | -25.3% (active) |
